Screening data: PubChem BioAssay, several laboratories
ABHD5 PLIN5 PPI: blocks binding of human ABHD5 to perilipin-5; inhibition, % at 4 µM; actives 0.78% (n = 360,000); Q00G26+Q8WTS1; Split G. princeps luciferase complementation, luminescence, 4 h;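 active = inhibition above the mean inhibition across every tested compound plus 3 SD, cut at about 22% in these data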;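 note: 0% = DMSO only wells and the 100% control is not disclosed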
Target sequence (Q00G26 whole entry, looked up): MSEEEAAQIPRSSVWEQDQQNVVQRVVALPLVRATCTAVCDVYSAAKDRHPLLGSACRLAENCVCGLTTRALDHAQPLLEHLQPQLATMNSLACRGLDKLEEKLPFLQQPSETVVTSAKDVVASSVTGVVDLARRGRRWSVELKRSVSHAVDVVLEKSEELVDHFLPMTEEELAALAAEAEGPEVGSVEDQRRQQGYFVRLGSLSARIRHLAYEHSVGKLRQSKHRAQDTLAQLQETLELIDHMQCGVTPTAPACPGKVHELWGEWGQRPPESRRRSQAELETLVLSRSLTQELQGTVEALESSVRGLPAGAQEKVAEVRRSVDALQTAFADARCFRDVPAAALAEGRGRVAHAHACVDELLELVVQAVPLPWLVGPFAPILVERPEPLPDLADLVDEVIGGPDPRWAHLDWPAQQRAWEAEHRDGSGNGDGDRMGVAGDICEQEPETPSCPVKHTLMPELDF
Target sequence (Q8WTS1 whole entry, looked up): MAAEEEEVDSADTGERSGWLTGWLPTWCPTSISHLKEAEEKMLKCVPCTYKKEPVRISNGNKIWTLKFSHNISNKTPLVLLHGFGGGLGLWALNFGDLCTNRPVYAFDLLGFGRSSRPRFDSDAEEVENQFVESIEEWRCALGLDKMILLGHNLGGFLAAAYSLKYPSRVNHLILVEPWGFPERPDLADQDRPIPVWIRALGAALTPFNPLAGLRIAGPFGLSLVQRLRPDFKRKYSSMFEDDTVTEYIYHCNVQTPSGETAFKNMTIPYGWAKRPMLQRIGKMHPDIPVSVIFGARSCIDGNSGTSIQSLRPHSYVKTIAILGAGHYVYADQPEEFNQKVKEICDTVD
Platelet DG rel: modulates dense granule release in human platelets | human platelet-rich plasma, SFLLRN dense granule ATP release, luminescence | inhibition, %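 (compounds screened at 7.5 µM in platelet-rich plasma)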 | actives 0.22% (n = 300,000);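 active = mean replicate score, as percent of positive control, at or above 50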
Rce1 inhib: yeast Ras-converting enzyme inhibition; Q03530; yeast membranes, quenched prenylated peptide cleavage fluorescence; calls only; actives 0.27% (n = 290,000);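 active = fall in fluorescence gain of 50% or more versus controls, with final raw signal at or below 3038400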;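 note: plate controls were neutral control wells for no effect and wells lacking membranes for full effect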
Exocytosis inh: lytic granule exocytosis inhibition | actives 0.66% (n = 360,000) | inhibition, % at 10 µM | TALL-104 LAMP-1 surface exposure, flow cytometry; cells stimulated with thapsigargin and PMA;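 active = inhibition above about 55%, limit read from the data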
M18AAP inhibitor: blocks P. falciparum M18 aspartyl aminopeptidase; recombinant PfM18AAP, H-Glu-NHMec fluorogenic cleavage; inhibition, % at 7.35 µM; actives 1.2% (n = 290,000);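 active = inhibition above the campaign mean inhibition over all tested compounds plus 3 SD, cut at about 28% in these data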;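 note: 0% = plate median of test compound wells and 100% = 2 mM ZnCl2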
Active calls of the source: *. An excerpt weighted towards active compounds, which were near 2.6% of everything screened.

How did O=C(Nc1ncc([N+](=O)[O-])s1)c1ccc2c(c1)OCO2 do in these assays?
ABHD5 PLIN5 PPI: 5; Platelet DG rel: 80*; Rce1 inhib: inactive; Exocytosis inh: 34; M18AAP inhibitor: 16

Results for CC(C)c1c(C(=O)N/N=C/c2cccc3ccccc23)nnn1-c1nonc1N ?
ABHD5 PLIN5 PPI: 2; Platelet DG rel: 16; Rce1 inhib: active; Exocytosis inh: 8; M18AAP inhibitor: -7

Results for Cc1ccc(S(=O)(=O)N2CCCCC2)cc1NC(=O)C1CC(=O)N(Cc2ccco2)C1 (configuration not stated) ?
ABHD5 PLIN5 PPI: 1; Exocytosis inh: 0

Results for COc1ccc2c(c1)CC/C(=C\Nc1ccc3c(c1)OCO3)C2=O ?
ABHD5 PLIN5 PPI: -7; Platelet DG rel: 1; Exocytosis inh: 101*; M18AAP inhibitor: -30

Results for Cn1c(=O)oc2cc(S(=O)(=O)NC3CCN(Cc4ccccc4)CC3)ccc21 ?
ABHD5 PLIN5 PPI: -3; Platelet DG rel: 52*; Rce1 inhib: inactive; Exocytosis inh: 4; M18AAP inhibitor: 0

How did CCOc1ccc(S(=O)(=O)N(C)CC(=O)NCc2ccco2)cc1 do in these assays?
ABHD5 PLIN5 PPI: -1; Platelet DG rel: -3; Rce1 inhib: inactive; Exocytosis inh: -3; M18AAP inhibitor: 5

How did O=C(CSc1nc2ccccc2s1)Nc1ccc(Cl)c(C(=O)O)c1 do in these assays?
ABHD5 PLIN5 PPI: -9; Platelet DG rel: 4; Rce1 inhib: inactive; Exocytosis inh: -4; M18AAP inhibitor: 7

How did COc1ccc(NC(=O)CCc2nnc3ccc(NCc4ccco4)nn23)cc1 do in these assays?
ABHD5 PLIN5 PPI: 1; Platelet DG rel: 15; Rce1 inhib: inactive; Exocytosis inh: -2; M18AAP inhibitor: 19

Results for COc1ccc(Br)cc1CNC(=O)c1ccc2c(c1)N(C)CCS2 ?
ABHD5 PLIN5 PPI: -9; Platelet DG rel: 97*; Rce1 inhib: inactive; Exocytosis inh: 13; M18AAP inhibitor: 0

Results for COc1ccc(Cc2nnc(NC(=O)C3CC(=O)N(c4ccccc4C)C3)s2)cc1OC (configuration not stated) ?
ABHD5 PLIN5 PPI: -9; Platelet DG rel: 1; Rce1 inhib: inactive; Exocytosis inh: -5

Results for NC(CCCCc1ccccc1)c1cccc2ccccc12 (configuration not stated) ?
Platelet DG rel: 50*; Rce1 inhib: inactive

Results for CC1(C)OC(=O)N(CCC(=O)Nc2cccc(F)c2)C1(C)O (configuration not stated) ?
ABHD5 PLIN5 PPI: 1; Platelet DG rel: 2; Rce1 inhib: inactive; Exocytosis inh: -3; M18AAP inhibitor: -2

Results for COc1cc(/C=C2/SC(=S)N(CC(=O)Nc3nc4ccccc4s3)C2=O)cc(OC)c1OC ?
ABHD5 PLIN5 PPI: -18; Platelet DG rel: 13; Exocytosis inh: 2; M18AAP inhibitor: 20

Results for CCS(=O)(=O)N1CCC(C(=O)NCCCN2CCN(c3ccccc3F)CC2)CC1 ?
ABHD5 PLIN5 PPI: 1; Platelet DG rel: 7; Rce1 inhib: inactive; Exocytosis inh: 1; M18AAP inhibitor: -4

What do the screens show for `C=CCn1cnc2c(nnn2-c2ccc(C)c(C)c2)c1=O`?
ABHD5 PLIN5 PPI: 0; Platelet DG rel: -4; Rce1 inhib: inactive; Exocytosis inh: -1; M18AAP inhibitor: -4

Results for Cc1nn(C(C)C(=O)NCc2ccccc2Cl)c(=O)c2c1sc1ccccc12 (configuration not stated) ?
ABHD5 PLIN5 PPI: 2; Platelet DG rel: 3; Rce1 inhib: inactive; Exocytosis inh: 82*; M18AAP inhibitor: 0

How did CC1(C)CC(=O)C=C(c2ccc(-c3ccc4[nH]ccc4c3)cc2)C1=O do in these assays?
ABHD5 PLIN5 PPI: 4; Exocytosis inh: 70*

What do the screens show for `CC1(C(=O)NCc2ccccc2)CSCC(=O)N1C1CC1` (configuration not stated)?
ABHD5 PLIN5 PPI: -4; Exocytosis inh: -2

Results for Cc1c(OC(=O)c2ccc([N+](=O)[O-])cc2)c2c(c[n+]1C)COC(C)(C)OC2 ?
ABHD5 PLIN5 PPI: 8; Platelet DG rel: -1; Rce1 inhib: inactive; Exocytosis inh: 4; M18AAP inhibitor: 6

How did CCOC(=O)CN1CC23C=CC(O2)C(C(=O)NCCc2ccccc2)C3C1=O (configuration not stated) do in these assays?
ABHD5 PLIN5 PPI: -1; Platelet DG rel: 2; Rce1 inhib: inactive; Exocytosis inh: -3; M18AAP inhibitor: -5

What do the screens show for `Cc1ccc2[nH]c3c(c2c1)CN(C(=O)CN1CCN(c2ccccc2F)CC1)CC3`?
Platelet DG rel: -11; Rce1 inhib: inactive; M18AAP inhibitor: 10

Results for Cc1cc(C)n(Cc2ccc(NC(=O)c3ccc(COc4ccccc4Br)cc3)cc2)n1 ?
ABHD5 PLIN5 PPI: -1; Platelet DG rel: 6; Rce1 inhib: active; Exocytosis inh: 18; M18AAP inhibitor: -14

How did Cc1ccc(C(C[N+](=O)[O-])c2c(C)[nH]n(-c3ccccc3)c2=O)cc1 (configuration not stated) do in these assays?
ABHD5 PLIN5 PPI: -19; Platelet DG rel: -22; Rce1 inhib: inactive; Exocytosis inh: -2; M18AAP inhibitor: 25

Results for O=C(CSc1nc2sc3c(c2c(=O)n1-c1ccccc1)CCCC3)NCc1ccco1 ?
ABHD5 PLIN5 PPI: 0; Platelet DG rel: 7; Rce1 inhib: inactive; Exocytosis inh: 3; M18AAP inhibitor: 4

How did COc1ccc(S(=O)(=O)NCC2CCCO2)cc1NC(=O)c1ccccc1F (configuration not stated) do in these assays?
ABHD5 PLIN5 PPI: -1; Platelet DG rel: -15; Rce1 inhib: active; Exocytosis inh: -10; M18AAP inhibitor: -2

How did O=C(O)c1ccc(/C=N/n2cc(-c3ccccc3)[nH]c2=S)cc1 do in these assays?
ABHD5 PLIN5 PPI: -9; Platelet DG rel: -1; Rce1 inhib: inactive; Exocytosis inh: 4; M18AAP inhibitor: 48*

What do the screens show for `COc1ccc(-c2cc(C(F)(F)F)nc(SCC(=O)N(C)Cc3cn(C)nc3C)n2)cc1OC`?
ABHD5 PLIN5 PPI: 5; Platelet DG rel: 8; Rce1 inhib: active; Exocytosis inh: -1; M18AAP inhibitor: -13

How did C=CCc1cccc(/C=N/n2cnnc2)c1O do in these assays?
ABHD5 PLIN5 PPI: 14; Platelet DG rel: 0; Rce1 inhib: inactive; Exocytosis inh: -2; M18AAP inhibitor: 30*

Results for COc1ccc(CNC(=O)c2cc3cccc(O)c3oc2=N)cc1 ?
ABHD5 PLIN5 PPI: 1; Platelet DG rel: 25; Rce1 inhib: inactive; Exocytosis inh: 2; M18AAP inhibitor: 29*

How did Cc1cc2nn(-c3cccc4ccccc34)nc2cc1NC(=O)c1cccs1 do in these assays?
ABHD5 PLIN5 PPI: 4; Platelet DG rel: 0; Rce1 inhib: active; Exocytosis inh: -1; M18AAP inhibitor: -6

Results for O=C(OCc1nnc(-c2ccc(Cl)cc2)o1)c1ccc(O)cc1 ?
ABHD5 PLIN5 PPI: 0; Platelet DG rel: 1; Rce1 inhib: inactive; Exocytosis inh: 1; M18AAP inhibitor: 3

How did CCOc1cccc2sc(NC(=O)CC)nc12 do in these assays?
ABHD5 PLIN5 PPI: 3; Platelet DG rel: 2; Rce1 inhib: inactive; Exocytosis inh: 2; M18AAP inhibitor: 6
